# Measured values published in the supplement of paper PMC11732987, “Enantioselective OTUD7B fragment discovery through chemoproteomics screening and high-throughput optimisation” (Communications Chemistry, 2025).
# Unmarked numbers belong to inactive results.
# Legend:
# Assay in all cases: log2 ratio of Biotin-Ahx-Ub-VS probe labelling (fragment/DMSO); higher = less target engagement (more negative = stronger competition), active = hit call of the paper (q ≤ 0.05, log2 ratio ≤ -1)
# Details in all cases: compound concentration: 200 uM; treatment time: 3 h
# USP19 = biological target: T1, USP19 (UniProt O94966)
# T1 sequence (whole entry): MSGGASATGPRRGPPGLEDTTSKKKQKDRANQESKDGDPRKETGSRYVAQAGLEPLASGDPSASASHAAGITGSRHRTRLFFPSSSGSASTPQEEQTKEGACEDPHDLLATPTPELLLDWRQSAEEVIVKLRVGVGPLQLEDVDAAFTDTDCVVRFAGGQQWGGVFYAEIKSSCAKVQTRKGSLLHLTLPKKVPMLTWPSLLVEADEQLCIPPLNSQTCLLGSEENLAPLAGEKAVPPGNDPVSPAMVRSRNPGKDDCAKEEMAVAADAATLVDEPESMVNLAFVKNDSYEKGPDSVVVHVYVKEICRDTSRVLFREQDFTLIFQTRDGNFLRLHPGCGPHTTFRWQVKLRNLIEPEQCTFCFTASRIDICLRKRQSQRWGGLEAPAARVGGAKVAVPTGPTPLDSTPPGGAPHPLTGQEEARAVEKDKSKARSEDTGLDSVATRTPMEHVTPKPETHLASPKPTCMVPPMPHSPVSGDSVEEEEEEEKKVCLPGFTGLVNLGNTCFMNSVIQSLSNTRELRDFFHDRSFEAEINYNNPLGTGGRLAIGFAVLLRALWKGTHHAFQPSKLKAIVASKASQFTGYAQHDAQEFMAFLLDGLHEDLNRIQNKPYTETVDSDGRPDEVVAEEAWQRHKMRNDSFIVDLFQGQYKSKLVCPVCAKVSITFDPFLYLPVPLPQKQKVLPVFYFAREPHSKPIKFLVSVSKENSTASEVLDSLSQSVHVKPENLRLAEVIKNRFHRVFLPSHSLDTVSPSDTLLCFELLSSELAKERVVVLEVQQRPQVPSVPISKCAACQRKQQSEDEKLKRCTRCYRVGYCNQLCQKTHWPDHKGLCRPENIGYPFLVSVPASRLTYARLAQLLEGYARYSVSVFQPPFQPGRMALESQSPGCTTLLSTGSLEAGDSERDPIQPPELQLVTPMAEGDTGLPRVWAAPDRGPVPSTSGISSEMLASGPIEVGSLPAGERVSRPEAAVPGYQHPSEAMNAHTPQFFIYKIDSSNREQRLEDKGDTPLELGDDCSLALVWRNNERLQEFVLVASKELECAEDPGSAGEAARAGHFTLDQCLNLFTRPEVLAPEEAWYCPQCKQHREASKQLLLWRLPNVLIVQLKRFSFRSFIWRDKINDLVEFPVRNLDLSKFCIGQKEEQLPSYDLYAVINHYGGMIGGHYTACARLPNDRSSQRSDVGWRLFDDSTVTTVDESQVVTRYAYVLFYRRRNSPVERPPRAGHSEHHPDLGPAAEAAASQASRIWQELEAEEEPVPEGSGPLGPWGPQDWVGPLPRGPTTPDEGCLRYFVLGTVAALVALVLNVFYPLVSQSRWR
# Summary of the method: (§1)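 Fragment (200 µM) or vehicle was incubated for 3 h with triplicate HEK293T lysate samples of 495 µg, which were then treated with Biotin-Ahx-Ub-VS at 0.5 µM final for 1 h. Labelled DUBs were enriched on NeutrAvidin, digested with LysC and trypsin, and analysed by diaPASEF LC-MS/MS. Values are average log2 fragment/vehicle ratios from an unpaired t-test on global-median-normalised Spectronaut label-free quantities, using proteins with ≥2 unique peptides.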
# USP22 = biological target: T2, USP22 (UniProt Q9UPT9)
# T2 sequence (whole entry): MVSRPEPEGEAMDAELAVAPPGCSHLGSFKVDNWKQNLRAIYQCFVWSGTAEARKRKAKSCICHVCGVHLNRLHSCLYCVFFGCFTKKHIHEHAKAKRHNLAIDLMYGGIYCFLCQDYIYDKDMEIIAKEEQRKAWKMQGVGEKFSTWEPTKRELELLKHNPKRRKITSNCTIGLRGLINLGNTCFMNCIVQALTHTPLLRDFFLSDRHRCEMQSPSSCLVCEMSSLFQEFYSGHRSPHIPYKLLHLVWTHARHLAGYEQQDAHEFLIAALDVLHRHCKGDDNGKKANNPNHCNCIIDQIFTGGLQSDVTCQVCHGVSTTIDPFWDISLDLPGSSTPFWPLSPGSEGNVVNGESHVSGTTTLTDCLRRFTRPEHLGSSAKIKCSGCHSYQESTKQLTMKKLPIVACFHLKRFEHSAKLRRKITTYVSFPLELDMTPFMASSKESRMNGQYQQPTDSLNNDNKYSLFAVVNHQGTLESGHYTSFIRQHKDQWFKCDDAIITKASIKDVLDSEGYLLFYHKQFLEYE
# Summary of the method: as §1
# USP24 = USP24 (UniProt Q9UPU5)
# USP24, sequence (Q9UPU5 whole entry): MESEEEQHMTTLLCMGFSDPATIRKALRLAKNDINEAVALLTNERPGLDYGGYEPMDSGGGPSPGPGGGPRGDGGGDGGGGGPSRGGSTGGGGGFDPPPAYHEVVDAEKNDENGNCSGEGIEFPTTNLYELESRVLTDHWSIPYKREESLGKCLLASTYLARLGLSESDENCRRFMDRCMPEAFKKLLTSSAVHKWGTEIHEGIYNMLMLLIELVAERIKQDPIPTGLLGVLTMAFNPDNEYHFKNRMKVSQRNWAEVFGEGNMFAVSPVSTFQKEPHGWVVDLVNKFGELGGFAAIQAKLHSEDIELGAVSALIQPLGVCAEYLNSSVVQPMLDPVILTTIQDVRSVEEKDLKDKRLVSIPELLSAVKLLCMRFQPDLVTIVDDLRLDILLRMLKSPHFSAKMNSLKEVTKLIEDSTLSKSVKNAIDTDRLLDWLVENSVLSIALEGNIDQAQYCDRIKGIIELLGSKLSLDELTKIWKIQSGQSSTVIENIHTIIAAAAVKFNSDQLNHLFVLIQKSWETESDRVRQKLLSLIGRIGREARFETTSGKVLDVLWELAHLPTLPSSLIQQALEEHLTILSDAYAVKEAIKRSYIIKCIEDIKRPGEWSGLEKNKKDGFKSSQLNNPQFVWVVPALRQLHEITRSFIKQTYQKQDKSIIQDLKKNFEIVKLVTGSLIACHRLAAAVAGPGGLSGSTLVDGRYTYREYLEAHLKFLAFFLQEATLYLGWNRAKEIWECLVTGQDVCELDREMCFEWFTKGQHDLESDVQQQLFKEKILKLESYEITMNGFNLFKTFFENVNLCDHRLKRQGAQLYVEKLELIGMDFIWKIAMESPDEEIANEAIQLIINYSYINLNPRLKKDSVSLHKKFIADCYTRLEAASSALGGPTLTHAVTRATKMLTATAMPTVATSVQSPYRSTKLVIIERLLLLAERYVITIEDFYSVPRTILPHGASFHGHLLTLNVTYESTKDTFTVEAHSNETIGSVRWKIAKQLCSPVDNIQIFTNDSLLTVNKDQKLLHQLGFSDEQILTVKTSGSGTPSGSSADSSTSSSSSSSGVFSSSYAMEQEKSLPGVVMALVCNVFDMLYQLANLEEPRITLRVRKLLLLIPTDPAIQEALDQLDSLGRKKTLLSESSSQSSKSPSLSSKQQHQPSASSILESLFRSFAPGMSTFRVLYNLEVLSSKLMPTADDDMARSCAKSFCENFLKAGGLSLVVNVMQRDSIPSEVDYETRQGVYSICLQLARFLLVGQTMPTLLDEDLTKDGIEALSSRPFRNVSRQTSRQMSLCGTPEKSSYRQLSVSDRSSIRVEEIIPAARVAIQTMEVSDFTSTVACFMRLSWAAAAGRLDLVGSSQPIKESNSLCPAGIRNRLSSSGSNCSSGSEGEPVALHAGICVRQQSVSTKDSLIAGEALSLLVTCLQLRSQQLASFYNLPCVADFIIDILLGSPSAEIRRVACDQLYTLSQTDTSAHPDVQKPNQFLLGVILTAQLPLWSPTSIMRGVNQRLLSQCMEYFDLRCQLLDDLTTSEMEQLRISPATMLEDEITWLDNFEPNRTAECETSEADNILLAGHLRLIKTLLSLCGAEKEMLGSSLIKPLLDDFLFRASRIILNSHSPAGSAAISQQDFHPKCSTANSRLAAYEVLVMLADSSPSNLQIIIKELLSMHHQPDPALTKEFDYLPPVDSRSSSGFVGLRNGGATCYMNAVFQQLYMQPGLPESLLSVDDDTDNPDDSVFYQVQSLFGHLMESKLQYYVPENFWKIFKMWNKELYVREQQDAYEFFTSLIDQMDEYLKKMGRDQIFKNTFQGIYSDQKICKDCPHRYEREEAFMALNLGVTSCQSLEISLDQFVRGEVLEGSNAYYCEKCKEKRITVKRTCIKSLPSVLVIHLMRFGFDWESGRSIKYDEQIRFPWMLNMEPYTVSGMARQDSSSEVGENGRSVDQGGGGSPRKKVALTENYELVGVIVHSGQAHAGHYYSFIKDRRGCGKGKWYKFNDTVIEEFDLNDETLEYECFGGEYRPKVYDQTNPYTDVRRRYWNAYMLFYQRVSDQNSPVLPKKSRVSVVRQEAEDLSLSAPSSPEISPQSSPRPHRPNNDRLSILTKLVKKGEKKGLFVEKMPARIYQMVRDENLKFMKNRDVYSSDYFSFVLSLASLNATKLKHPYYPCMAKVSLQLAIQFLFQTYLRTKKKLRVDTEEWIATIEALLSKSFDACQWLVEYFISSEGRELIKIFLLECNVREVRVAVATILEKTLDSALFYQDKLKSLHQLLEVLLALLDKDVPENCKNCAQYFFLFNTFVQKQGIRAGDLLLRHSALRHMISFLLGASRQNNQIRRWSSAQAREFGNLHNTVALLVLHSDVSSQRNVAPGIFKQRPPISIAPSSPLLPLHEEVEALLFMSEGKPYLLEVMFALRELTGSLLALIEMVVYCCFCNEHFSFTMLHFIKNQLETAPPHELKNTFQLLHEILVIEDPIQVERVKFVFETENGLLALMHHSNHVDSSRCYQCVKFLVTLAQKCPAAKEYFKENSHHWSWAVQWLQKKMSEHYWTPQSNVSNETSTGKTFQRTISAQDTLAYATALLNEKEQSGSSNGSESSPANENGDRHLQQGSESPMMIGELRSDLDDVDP
# Summary of the method: as §1
# USP25 = biological target: T3, USP25 (UniProt Q9UHP3)
# T3 sequence (whole entry): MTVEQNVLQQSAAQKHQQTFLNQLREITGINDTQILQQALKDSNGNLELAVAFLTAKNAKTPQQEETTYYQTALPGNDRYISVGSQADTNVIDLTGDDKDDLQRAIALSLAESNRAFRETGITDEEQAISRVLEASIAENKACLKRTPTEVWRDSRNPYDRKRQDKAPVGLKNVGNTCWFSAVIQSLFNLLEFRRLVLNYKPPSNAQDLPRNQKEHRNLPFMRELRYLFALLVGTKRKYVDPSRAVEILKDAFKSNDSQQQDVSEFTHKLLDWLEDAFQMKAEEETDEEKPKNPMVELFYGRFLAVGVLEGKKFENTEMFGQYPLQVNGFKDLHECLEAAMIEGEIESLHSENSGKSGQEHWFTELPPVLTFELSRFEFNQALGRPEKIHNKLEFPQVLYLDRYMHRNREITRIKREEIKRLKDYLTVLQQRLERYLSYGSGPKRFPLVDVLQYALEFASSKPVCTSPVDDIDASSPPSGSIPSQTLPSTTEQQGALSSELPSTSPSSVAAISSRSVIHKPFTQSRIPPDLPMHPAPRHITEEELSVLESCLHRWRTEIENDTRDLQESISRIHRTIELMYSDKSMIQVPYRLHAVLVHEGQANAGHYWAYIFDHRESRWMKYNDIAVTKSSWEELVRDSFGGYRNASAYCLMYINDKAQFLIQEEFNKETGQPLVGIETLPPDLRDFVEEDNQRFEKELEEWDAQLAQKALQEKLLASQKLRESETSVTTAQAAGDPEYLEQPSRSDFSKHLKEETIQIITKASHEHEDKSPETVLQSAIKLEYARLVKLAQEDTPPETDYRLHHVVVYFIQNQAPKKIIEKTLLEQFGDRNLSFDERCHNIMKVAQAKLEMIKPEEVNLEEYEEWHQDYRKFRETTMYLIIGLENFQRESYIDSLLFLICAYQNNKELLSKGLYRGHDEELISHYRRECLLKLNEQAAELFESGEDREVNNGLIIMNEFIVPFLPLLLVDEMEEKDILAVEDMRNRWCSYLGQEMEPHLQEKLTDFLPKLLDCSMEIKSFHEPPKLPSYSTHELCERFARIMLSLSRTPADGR
# Summary of the method: as §1
# USP28 = biological target: T4, USP28 (UniProt Q96RU2)
# T4 sequence (whole entry): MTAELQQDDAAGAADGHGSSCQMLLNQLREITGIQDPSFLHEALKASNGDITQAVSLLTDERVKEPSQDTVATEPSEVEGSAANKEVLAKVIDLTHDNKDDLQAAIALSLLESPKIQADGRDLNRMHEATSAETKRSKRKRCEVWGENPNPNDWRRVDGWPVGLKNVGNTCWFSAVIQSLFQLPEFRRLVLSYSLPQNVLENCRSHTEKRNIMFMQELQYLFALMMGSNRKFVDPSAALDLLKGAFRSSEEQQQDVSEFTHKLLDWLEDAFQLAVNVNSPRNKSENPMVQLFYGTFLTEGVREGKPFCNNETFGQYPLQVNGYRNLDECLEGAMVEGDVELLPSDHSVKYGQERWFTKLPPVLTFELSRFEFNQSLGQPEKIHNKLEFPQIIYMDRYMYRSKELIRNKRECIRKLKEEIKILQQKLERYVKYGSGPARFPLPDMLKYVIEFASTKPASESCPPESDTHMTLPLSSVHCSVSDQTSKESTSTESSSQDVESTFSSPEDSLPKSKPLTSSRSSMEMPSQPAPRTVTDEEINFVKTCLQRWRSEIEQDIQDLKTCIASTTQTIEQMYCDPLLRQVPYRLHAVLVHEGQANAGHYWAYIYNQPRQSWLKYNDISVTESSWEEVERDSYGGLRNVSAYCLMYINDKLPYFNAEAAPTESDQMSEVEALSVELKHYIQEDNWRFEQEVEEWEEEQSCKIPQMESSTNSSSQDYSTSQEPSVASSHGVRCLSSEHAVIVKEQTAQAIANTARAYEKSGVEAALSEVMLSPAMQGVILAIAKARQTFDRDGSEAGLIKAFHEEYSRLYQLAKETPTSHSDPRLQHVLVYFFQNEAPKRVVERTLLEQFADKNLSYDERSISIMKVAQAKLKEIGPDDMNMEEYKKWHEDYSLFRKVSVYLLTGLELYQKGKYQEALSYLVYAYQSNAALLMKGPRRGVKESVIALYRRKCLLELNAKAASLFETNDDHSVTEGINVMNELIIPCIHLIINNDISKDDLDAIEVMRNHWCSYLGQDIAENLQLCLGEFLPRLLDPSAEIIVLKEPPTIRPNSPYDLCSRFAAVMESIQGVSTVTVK
# Summary of the method: as §1
smiles,measurement,setting,value
O=C(CCl)N1CCc2[nH]c3ccccc3c2C1,log2 ratio of Biotin-Ahx-Ub-VS probe labelling,USP19,-0.968
same,log2 ratio of Biotin-Ahx-Ub-VS probe labelling,USP22,-0.357
same,log2 ratio of Biotin-Ahx-Ub-VS probe labelling,USP24,-1.93 (active)
same,log2 ratio of Biotin-Ahx-Ub-VS probe labelling,USP25,-0.589
same,log2 ratio of Biotin-Ahx-Ub-VS probe labelling,USP28,-0.765
